This note sets out measurements from PubChem BioAssay (NCI).

The test system of this experiment is MDA-MB-468 breast. The experiment is described as follows: NCI-60 one-dose screen, 48 h (100 = growth as untreated, 0 = no growth, -100 = all killed). The conditions noted are these: 10 µM unless noted.

Compounds without any hit were thinned out: in the full panel of roughly 83,000, 20% have a hit.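 Treatment: one concentration, 48 hours, 96-well format. Scoring: percent growth, with anything below 10 considered active.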 Values without a mark were called inactive. Calls of active or inactive are those of the source.

For the molecule `CCN(CC)c1ccc2c(c1)Oc1nc(N)c(C#N)c(N)c1C2Sc1ccc(SC)cc1` (stereo not drawn), the growth is -37.4% (active). For the molecule `COc1cccc(C(=O)NNc2nc(N3CCOCC3)nc(N3CCN(C(c4ccccc4)c4ccccc4)CC3)n2)c1`, the growth is 61.7%. The value for `COc1ccc2nc3ccccc3c(NCc3ccc(F)cc3)c2c1` was -23.9% (active); that for `c1coc([C@@H]2C[C@@H]3Cc4ccc5ccccc5c4N2O3)c1` was 89.7%.

As for `CCN(CC)CCC(=O)Nc1ccc(Cn2nnc3c2C(=O)c2nnn(Cc4ccc(NC(=O)CCN(CC)CC)cc4)c2C3=O)cc1`, the growth is -66.4% (active). Turning to `COC(=O)CCCCCN=Cc1c(O)c(O)c(C(C)C)c2cc(C)c(-c3c(C)cc4c(C(C)C)c(O)c(O)c(C=NCCCCCC(=O)OC)c4c3O)c(O)c12`, the growth was 26.3%. The value for `O=C(O)c1cccc(S(=O)(=O)c2ccccc2)c1` was 94.7%; that for `COc1ccc(C(=O)C(CN(C)C)c2ccccc2)cc1` (stereo not drawn) was -58.5% (active). With `Cn1cc(-c2csc(-c3c[nH]c4ccccc34)n2)c2cnccc21` the figure was -20.8% (active); with `Oc1[nH]c2ccccc2c1/C=c1/ccc2c(c1)N=C(c1cc(F)cc(F)c1)N=2`, 20.6%; with `Cc1c(C(N)=O)sc2ncn(CC(=O)NN=C3CCCCC3)c(=O)c12`, 109%. The value for `COc1ccc(-c2nc(/C=C3/C(=O)Nc4ccc(F)cc43)c3ccccn23)cc1` was 105%; that for `COc1ccc(-c2cc(-c3ccccc3)nc(SCCCCCC(=O)NO)n2)cc1` was 64.8%. As for `CN1C(=S)N(C)C2C1NN=C1SC(c3ccccc3)=CC(=O)N12` (stereo not drawn), the growth is 62.9%. Take `c1cc[n+](C2c3ccccc3C([n+]3ccccc3)c3ccccc32)cc1` (stereo not drawn): the growth was -37.4% (active). On to `OC1CCN(CCCOc2c3ccc(Cl)cc3nc3c2oc2ccccc23)CC1`, for which the growth is -43.9% (active). The value for `CCOC(=O)c1nn(C2CCCCO2)c2ccc(NC(=O)CSc3nc4ccccc4c(=O)[nH]3)cc12` (stereo not drawn) was 95.7%; that for `Nc1nc(-c2cccc([N+](=O)[O-])c2)c(N=Nc2ccc(Br)cc2)s1` was -45.7% (active); that for `CCCCCCCCCC(=O)Oc1ccc(/C(=C(/C)c2ccccc2)c2ccc(OCCN3CCCC3)cc2)cc1` was -29.4% (active). Take `O=C(S)CNC(=O)c1ccccc1`: the growth is 95.7%.

As to `CN(C)c1ccc(C2C(C#N)=C(/N=C/c3ccccc3)Oc3c2ccc2ccccc32)cc1` (stereo not drawn), the growth is 86.3%.

Regarding `COc1ccc(NC(=O)c2sc3nc(C)c(C(O)c4ccccc4)cc3c2N)cc1` (stereo not drawn), the growth is 14.1%. With `O=C(Nc1cccc(-n2cc(-c3ccncc3)c(-c3ccc(Cl)c(O)c3)n2)c1)c1ccccc1`, the growth was 64.1%.

With `Cc1cccc2c3c(sc12)C(c1ccc(Cl)cc1)C(C#N)=C(N)O3` (stereo not drawn), the growth was 17.3%. Take `O=C(CCl)Oc1ccc([N+](=O)[O-])cc1`: the growth was 112%. As to `CC(C)(C)c1cc(C(=O)Nc2ccccc2C(=O)NCCN)cc(C(C)(C)C)c1`, the growth is -76.7% (active). Turning to `CC/C=C\C/C=C\C[C@H](O)C/C=C1/C(=O)C=C[C@@H]1C/C=C\CCCC(=O)OC`, the growth was -51.7% (active). Regarding `Cc1ccnc(Nc2ccc([N+](=O)[O-])c(NCCN3CCOCC3)n2)c1`, the growth was 26.3%.

In the case of `Cc1noc(C)c1C(=O)OCc1coc2ccccc2c1=O`, the growth is 24.5%.

With `COC(=O)C1CCCN(S(=O)(=O)/N=C2\NC(=O)NC2=C(Cl)Cl)C1` (stereo not drawn), the growth was 32.8%. With `C=CCn1c(SCC(=O)Nc2cccc(C(=O)/C=C/c3ccc(OC)c(OC)c3)c2)nc2ccccc2c1=O` the figure was 80.9%; with `COc1cc(C(=O)N2N=C(c3ccc(S(C)(=O)=O)cc3)CC2c2ccco2)cc(OC)c1OC` (stereo not drawn), 36.7%. Regarding `CCCCCCCCCCCCCCCCNC(=S)N/N=C/c1ccc(O)cc1O`, the growth was 57.1%. As to `Cc1cc(NCCCNc2ccnc3cc(Cl)ccc23)nc(N2CCN(C)CC2)n1`, the growth was 65.4%.

`CCc1cccc2c3c(sc12)C(c1ccc(OC)cc1)C(C#N)=C(/N=C/c1ccc(Cl)cc1)O3` (stereo not drawn): the growth was -6.83% (active).

Turning to `O=C(Nc1cccc(C(F)(F)F)c1)Nc1ccc(OCc2nnc(-c3ccc(Cl)cc3)o2)c(F)c1`, the growth was 68.2%. The value for `O=[N+]([O-])c1cc2c(ccc3occc32)o1` was -8.85% (active). The value for `COc1ccc(/C=C\c2cc(OC)c(OC)c(OC)c2)cc1OCC(=O)Nc1nc2ccccc2s1` was 9.63% (active).
